Inconclusive results are not listed. Activity calls are given as the source filed them.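 How the source made its calls, unless noted: active means fitted half-maximal concentration within 10 nM to 100 µM, steepness 0.5 to 2, significant signal drop, low assay interference; inactive means the rest.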
Legend:
[1] = biological target: GTPase HRas (Homo sapiens) (UniProt P01112); assay: inhibitors of GTP binding to wildtype Ras, dose response, biochemical, multiplex bead flow cytometry (AID 1335); settings: bead-based flow cytometry, Bodipy-GTP binding to GST-Ras; at 100 µM (top of the series)
[2] = yeast TOR pathway RPL19A-GFP modulators, primary screen, cell-based, S. cerevisiae, multiplex flow cytometry (AID 1862; in the data active means percent of DMSO control GFP below about 86%;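 further: lower values mimic rapamycin by blocking the RPL19A rise seen in DMSO cells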); settings: S. cerevisiae RPL19A-GFP strain, flow cytometry fluorescence, 3 h; at 10 µM; stronger effect = lower value
[3] = modulators of MEP2-GFP levels in yeast, primary screen, S. cerevisiae, multiplex flow cytometry (AID 1867;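 active means GFP response, as percent of the DMSO control, above the screen-wide mean plus 3 SD, about 139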;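 further: median GFP channel fluorescence of barcode-gated MEP2-GFP cells measured by flow cytometry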); settings: S. cerevisiae MEP2-GFP strain, 3 h, at 10 µM, stronger effect = higher value
[4] = modulators of CIT2-GFP expression in yeast, primary screen, S. cerevisiae, GFP fusion, multiplex flow cytometry (AID 1870;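 active means percent response above a set limit, the screen-wide mean plus 3 SD, cut at about 130% in these data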;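 further: barcoded CIT2-GFP strain pooled with four other GFP strains with rapamycin as positive control; median GFP fluorescence per well over plate mean of DMSO wells so 100% = DMSO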); settings: 3 h, at 10 µM, stronger effect = higher value
[5] = modulators of LAP4-GFP expression in yeast, primary screen, S. cerevisiae, multiplex flow cytometry (AID 1873;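 active means GFP signal, as percent of the solvent control, above the screen mean plus 3 SD, about 149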); settings: 3 h, at 10 µM, stronger effect = higher value
[6] = modulators of AGP1-GFP expression in yeast TOR pathway, primary screen, cell-based, multiplex flow cytometry, S. cerevisiae (AID 1887;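 active means GFP signal above the screen-wide mean plus 3 SD, that is over about 124.5% of the solvent control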;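 further: AGP1-GFP fusion strain of S. cerevisiae within a five-strain barcoded multiplex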); settings: 3 h, at 10 µM, stronger effect = higher value
[7] = inhibitors of CD8+ T cell-vesicle binding, pilot screen, LFA-1/ICAM-1 modulator project, MLPCN validation set, flow cytometry (AID 2523;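 active means response below a set limit, under 55% cells CD8-positive and vesicle-bound, and CD8 cells' 90th-percentile brightness under 279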;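 on vesicle binding response: mean PE anti-B7-1 fluorescence of CD8+ cells relative to row control; 100% = QL9-loaded vesicles with DMSO vehicle in the same plate row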); settings: 2C mouse CD8+ T cells, at 7 µM, stronger effect = lower value; double positive events: measured here: CD8+/vesicle+ event percentage
[8] = biological target: Integrin beta-1 (Homo sapiens) + Integrin alpha-4 (Homo sapiens) (UniProt P13612+P05556); assay: inhibition of HUTS-21 binding to VLA-4, pilot screen, VLA-4 allosteric modulator project, U937 cells, HUTS-21 mAb, flow cytometry, validation set (AID 2674;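 active means inhibition above 50%, about 3 SD of the validation set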;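 further: antibody binding induced by the VLA-4 ligand LDV present at three times its Kd; 0% = LDV ligand with antibody and no compound and 100% = antibody without LDV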); settings: HUTS-21 LIBS mAb binding, at 6.7 µM, stronger effect = higher value
[9] = superoxide lowering in aged yeast cells, pilot screen, validation compound set (AID 2706;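 active means superoxide response below 65% of plate, a cut near 3 SD across the whole screen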;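 further: yeast exposed to compound for one week at 30 degrees C before staining; 100% = mean of all compound wells on the same plate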); settings: S. cerevisiae aging, superoxide DHE fluorescence; at 10 µM; stronger effect = lower value
[10] = biological target: Beta-adrenergic receptor kinase 1 (Homo sapiens) (UniProt P25098); assay: GRK2 binders displacing RNA aptamer, biochemical, validation, human GRK2, bead flow cytometry (AID 488806;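 active means aptamer binding inhibition above 30%, about 3 SD of noise from non-fluorescent compounds; inactive means inhibition at or below 30%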); settings: bead-bound GRK2, FAM-aptamer displacement, at 10 µM, stronger effect = higher value
[11] = biological target: Beta-2 adrenergic receptor (Homo sapiens) (UniProt P07550); assay: beta2AR agonists driving receptor internalization, pilot screen, cell-based, FAP fluorogen, flow cytometry, validation set (AID 504459;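 active means percent response above 42, roughly 3 SD of non-fluorescent test compounds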;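 further: agonist-driven loss of surface beta2AR via internalization measured by FAP dye flow cytometry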); settings: Am2.2-beta2AR cells, FAP surface receptor flow cytometry; at 10 µM; stronger effect = higher value
[12] = biological target: AP-2 complex subunit beta (Homo sapiens) (UniProt P63010); assay: inhibitors of arrestin peptide binding to AP2, pilot screen, biochemical, validation set, GST-AP2 beads, flow cytometry (AID 504541;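 active means inhibition above 54%, about 3 SD of non-fluorescent compounds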;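 further: AP2 carries R879A mutation and is captured from E. coli lysate; bead-bound FITC arrestin peptide fluorescence measuring arrestin peptide binding to AP2; 0% = DMSO wells and 100% = excess unlabeled arrestin peptide control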); settings: FITC arrestin peptide, at 10 µM, stronger effect = higher value
[13] = yeast V-ATPase proton transport modulators, S. cerevisiae, pHLuorin, HTS validation (AID 504600; in the data active means response above about 15%;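 further: plate controls were DMSO for no effect and reference compound for full effect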); settings: S. cerevisiae pHLuorin cytosolic pH, at 10 µM, stronger effect = higher value
[14] = system: anti-desmoglein-3 scFv antibody binding to human DSG3; assay: inhibitors of anti-DSG3 scFv binding to DSG3, pilot screen, biochemical, validation compound set, bead-based, flow cytometry (AID 588368;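 active means binding below the plate cutoff, the plate median minus 3 SD, with a reading above zero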;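 further: signal is the median channel fluorescence of bead-bound GFP antibody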); settings: Protein G beads, DSG3-Fc, scFv-GFP binding, at 10 µM, stronger effect = lower value
[15] = system: Botulinum neurotoxin type F light chain protease (Clostridium botulinum); assay: Botulinum neurotoxin type F light chain protease inhibition, multiplex microsphere flow cytometry, validation set (AID 588459; call rule not given here); settings: multiplex microsphere protease substrate cleavage assay, at 10 µM, stronger effect = higher value
[16] = biological target: Botulinum neurotoxin type A (Clostridium botulinum) (UniProt P0DPI0); assay: BoNT/A light chain protease inhibitors, biochemical, multiplex microsphere flow cytometry, validation set (AID 588460; call rule not given here); settings: at 10 µM, stronger effect = higher value
[17] = biological target: Lethal factor (Bacillus anthracis) (UniProt P15917); assay: Lethal factor protease inhibitors, Bacillus anthracis, multiplex microsphere cleavage assay, validation set (AID 588461; call rule not given here); settings: flow cytometry, at 10 µM, stronger effect = higher value
[18] = inhibitors of fungal efflux pumps CDR1, CDR2, MDR1, pilot screen, validation compound set, multiplex, phenotypic (AID 588506;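 active means efflux inhibition above 0.42, the validation set average plus 4 SD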;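 further: Nile Red retained in cells so higher fluorescence means more efflux inhibition; 0 = negative control wells and 1 = enniatin B 25 µM full block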); settings: S. cerevisiae pump-expressing triplex, Nile Red efflux flow cytometry; at 10 µM; stronger effect = higher value
[19] = biological target: ATP-binding cassette sub-family B member 6 (Homo sapiens) (UniProt Q9NP58); assay: ABCB6 transporter inhibitors, pilot screen, K562-ABCB6 cells, flow cytometry, validation set (AID 588550;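 active means inhibition above the screen-wide mean plus 3 SD, about 51%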;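 further: 0% = DMSO wells and 100% = benzethonium chloride 70 µM positive control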); settings: K562-ABCB6 porphyrin accumulation, 1 h, at 10 µM, stronger effect = higher value
[20] = promoters of myeloid differentiation in arrested cells, primary screen, cell-based, GFP/MAC1 double positive, flow cytometry, validation set (AID 588685;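 active means differentiation response of at least 50%, scaled between solvent and reference control, from cells with both markers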;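 further: compound exposure lasts four days before antibody staining and flow analysis; 0% = DMSO wells and 100% = 5 µM fulvestrant positive control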); settings: ER-HoxA9 marrow cells, stronger effect = higher value

O=C(O)c1cn(Cc2ccc(Cl)cc2)c2ccccc12
GTP binding, percent of control [1]: 89.3%

CCOc1ccc(C2SCC(=O)Nc3c2c(C)nn3C2CCOC(C)(C)C2)cc1 (stereo unspecified)
GTP binding, percent of control [1]: 150%

C[C@]12CC[C@@H](O)C[C@@H]1CC[C@@H]1[C@@H]2CC[C@]2(C)[C@@H](O)CC[C@@H]12
percent of DMSO control GFP [2]: 95.4% (inactive) | GFP response vs DMSO [3]: 107% (inactive) | percent response of DMSO control [4]: 83% (inactive) | GFP response vs DMSO [5]: 150% (active) | GFP response, % of DMSO [6]: 106% (inactive) | double positive events [7]: 58.5% | vesicle binding response [7]: 122% (inactive) | inhibition [8]: -7.79% (inactive) | superoxide response (% of plate) [9]: 98% (inactive) | aptamer binding inhibition [10]: 3% (inactive) | response [11]: 0.4% (inactive) | inhibition [12]: -7.18% (inactive) | response [13]: 2.4% (inactive) | binding (% of control) [14]: 103% (inactive) | inhibition [15]: 1.2% (inactive) | inhibition [16]: 0.9% (inactive) | inhibition [17]: 3.5% (inactive) | efflux inhibition (fraction of control) [18]: 0.08 (inactive) | inhibition [19]: 7% (inactive) | differentiation response [20]: -13.3% (inactive)

Cc1ccccc1OCCCn1cc(C(=O)O)c2ccccc21
GTP binding, percent of control [1]: 92.4%

O=C(O)c1cn(Cc2ccc(F)cc2)c2ccccc12
GTP binding, percent of control [1]: 112%

O=c1[nH]c(=S)[nH]c(O)c1N=Nc1cc2c(cc1[N+](=O)[O-])OCO2
GTP binding, percent of control [1]: 66.6%

Cc1cc(OCCCn2cc(C(=O)O)c3ccccc32)ccc1Cl
GTP binding, percent of control [1]: 83.9%

CC1(C)CC(n2[nH]c(=O)c3c2NC(=O)CSC3c2ccccc2)CCO1 (stereo unspecified)
GTP binding, percent of control [1]: 86.2%

CN(C)c1ccc(/C=C/C=C2/C(=O)NC(=O)N(c3ccccc3)C2=O)cc1
GTP binding, percent of control [1]: 81.4%

Cc1ccc(C)c(OCCCn2cc(C(=O)O)c3ccccc32)c1
GTP binding, percent of control [1]: 88.6%

CN1C(=O)N(C)C(=O)C2(Cc3c(ccc4ccccc34)N(C)C2)C1=O
GTP binding, percent of control [1]: 82.6%

COc1ccc(-c2cc(=NCCCCCC(=O)O)c3cc(C)ccc3o2)cc1
GTP binding, percent of control [1]: 66.2%

O=C(O)c1cn(Cc2ccccc2Cl)c2ccccc12
GTP binding, percent of control [1]: 82.2%

Cc1sc(-n2c(C)cc(C=C3C(=O)NC(=O)NC3=O)c2C)c(C#N)c1C
GTP binding, percent of control [1]: 68.9%

O=C(O)c1cn(Cc2ccccc2F)c2ccccc12
GTP binding, percent of control [1]: 106%

CCN(CC)c1ccc(/C=N/c2sc3c(c2C#N)C2CCN3CC2)c(O)c1
GTP binding, percent of control [1]: 104%

Cc1nc2c(=O)n(C)c(=O)nc-2n(C)n1
GTP binding, percent of control [1]: 98.5%

Cc1cc(C)cc(N2C(=O)NC(=O)/C(=C\C=C\c3ccco3)C2=O)c1
GTP binding, percent of control [1]: 83.8%

O=C1CN=C(c2ccccc2F)c2cc(Cl)ccc2N1
percent of DMSO control GFP [2]: 90.9% (inactive) | GFP response vs DMSO [3]: 147% (active) | percent response of DMSO control [4]: 95.2% (inactive) | GFP response vs DMSO [5]: 78.7% (inactive) | GFP response, % of DMSO [6]: 88% (inactive) | double positive events [7]: 67.2% | vesicle binding response [7]: 272% (inactive) | inhibition [8]: 1.61% (inactive) | superoxide response (% of plate) [9]: 98.6% (inactive) | aptamer binding inhibition [10]: -3% (inactive) | response [11]: -21.4% (inactive) | inhibition [12]: 43.2% (inactive) | response [13]: -7.23% (inactive) | binding (% of control) [14]: 94.8% (inactive) | inhibition [15]: 3.7% (inactive) | inhibition [16]: 0.4% (inactive) | inhibition [17]: 1.5% (inactive) | efflux inhibition (fraction of control) [18]: 0.27 (inactive) | inhibition [19]: 14% (inactive) | differentiation response [20]: 11.5% (inactive)

C#C[C@]1(O)CC[C@H]2[C@@H]3CCC4=CC(=O)CC[C@]4(C)[C@H]3CC[C@@]21C
percent of DMSO control GFP [2]: 88.7% (inactive) | GFP response vs DMSO [3]: 140% (active) | percent response of DMSO control [4]: 106% (inactive) | GFP response vs DMSO [5]: 80.9% (inactive) | GFP response, % of DMSO [6]: 87.7% (inactive) | double positive events [7]: 64.1% | vesicle binding response [7]: 255% (inactive) | inhibition [8]: 3.55% (inactive) | superoxide response (% of plate) [9]: 97.8% (inactive) | aptamer binding inhibition [10]: 1% (inactive) | response [11]: -8% (inactive) | inhibition [12]: 14.2% (inactive) | response [13]: -3.36% (inactive) | binding (% of control) [14]: 102% (inactive) | inhibition [15]: 2.5% (inactive) | inhibition [16]: -0.5% (inactive) | inhibition [17]: -1.2% (inactive) | efflux inhibition (fraction of control) [18]: 0.3 (inactive) | inhibition [19]: 9% (inactive) | differentiation response [20]: -0.82% (inactive)

Cc1ccc(-n2c(O)c(/C=N/c3ncc(Br)cc3Br)c(=O)[nH]c2=O)cc1
GTP binding, percent of control [1]: 116%

O=C1C(=O)c2ccccc2-c2ccccc21
percent of DMSO control GFP [2]: 73.2% (active) | GFP response vs DMSO [3]: 126% (inactive) | percent response of DMSO control [4]: 92.9% (inactive) | GFP response vs DMSO [5]: 60.6% (inactive) | GFP response, % of DMSO [6]: 36.3% (inactive) | double positive events [7]: 61.3% | vesicle binding response [7]: 176% (inactive) | inhibition [8]: -0.43% (inactive) | superoxide response (% of plate) [9]: 83% (inactive) | aptamer binding inhibition [10]: 67% (active) | response [11]: 112% (active) | response [13]: 0.26% (inactive) | binding (% of control) [14]: 98.9% (inactive) | inhibition [15]: 5.3% (inactive) | inhibition [16]: 0.6% (inactive) | inhibition [17]: -4.7% (inactive) | efflux inhibition (fraction of control) [18]: 2.06 (active) | inhibition [19]: -64% (inactive) | differentiation response [20]: 100% (active)

CCOC(=O)c1c(NC(=O)c2c(N)n(CCCOC)c3nc4ccccc4nc23)sc2c1CCCC2
GTP binding, percent of control [1]: 144%

CCOCCCn1c(N)c(C(=O)Nc2sc3c(c2C(=O)OC)CCCC3)c2nc3ccccc3nc21
GTP binding, percent of control [1]: 122%

O=C1NC(=S)N(Cc2ccco2)C(=O)/C1=C\c1cccs1
GTP binding, percent of control [1]: 95.1%

O=C1CN=C(c2ccccc2)c2cc(Br)ccc2N1Cc1cc(=O)n2ccccc2n1
GTP binding, percent of control [1]: 64.5%

— PubChem BioAssay
